# TDP1 cell CPT: growth inhibition of DT40 Tdp1-/-;hTDP1 cells with camptothecin (screen for TDP1 inhibitors); chicken DT40 Tdp1-/-;hTDP1 cells + 20 nM CPT, ATP luminescence, 48 h; Potency, µM (titrated, usually from 46.2 µM), inactives show at the top dose activity change, negative = growth inhibition, actives largely listed as inhibitors; hit rate 12% among 420,000; also: nearly all actives have a fitted effect of over 55% in size
#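 Cell growth measured by CellTiter-Glo luminescence after a minimum 48 h, 37 C compound exposure with 20 nM CPT in Tdp1-knockout DT40 cells stably expressing hTDP1, seeded 400/well; qHTS titration format.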
# RORg inh: ROR gamma (mouse) transcription inhibition; Drosophila S2 Gal4-RORgamma UAS-luciferase reporter, 20 h; hit rate 5.4% among 310,000; Potency, µM (highest dose often 53.6 µM), without a hit: top-dose activity change, negative = inhibition, hits mostly inhibitors; P51450; also: nearly all actives have a fitted effect of over 60% in size
# Target sequence (P51450 whole entry, looked up, the tested form may be a part): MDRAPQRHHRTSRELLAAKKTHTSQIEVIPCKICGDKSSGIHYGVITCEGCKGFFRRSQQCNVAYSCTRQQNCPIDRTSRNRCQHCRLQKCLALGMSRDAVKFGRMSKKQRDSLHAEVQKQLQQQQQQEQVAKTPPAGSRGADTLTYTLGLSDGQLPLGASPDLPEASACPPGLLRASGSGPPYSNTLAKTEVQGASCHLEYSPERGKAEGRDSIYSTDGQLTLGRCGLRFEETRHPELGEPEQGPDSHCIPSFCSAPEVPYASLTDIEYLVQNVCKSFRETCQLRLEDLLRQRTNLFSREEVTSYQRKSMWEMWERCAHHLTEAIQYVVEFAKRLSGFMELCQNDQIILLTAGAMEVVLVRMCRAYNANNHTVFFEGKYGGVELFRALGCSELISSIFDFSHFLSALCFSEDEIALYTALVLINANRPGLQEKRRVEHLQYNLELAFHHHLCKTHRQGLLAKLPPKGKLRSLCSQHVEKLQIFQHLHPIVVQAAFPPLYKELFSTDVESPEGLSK
#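 Read-out: Photinus luciferase luminescence; inhibitors lower reporter signal. Insect Schneider cells with Gal4-ROR gamma fusion under metallothionein promoter, UAS reporter; 700 uM final copper sulfate induction, 20 hr, ambient temperature.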
# VP16 counter: inhibits Gal4-VP16 luciferase reporter, ROR gamma counter-screen; Drosophila S2 Gal4-VP16 UAS-luciferase, luminescence, 20 h; Potency, µM (series often up to 53.6 µM), for the others: at the highest dose activity, negative = inhibition, hits mostly inhibitors; hit rate 3.5% among 310,000; AID 2546;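 also: Gal4-VP16 expression switched on by copper sulfate through the metallothionein promoter; nearly all actives have a fitted effect of over 50% in size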
# TDP1 block: blocks human tyrosyl-DNA phosphodiesterase 1; Q9NUW8; recombinant TDP1, AlphaScreen DNA substrate cleavage; Potency, µM (titrated, usually from 130 µM), without a hit: top-dose activity change, negative = inhibition, actives largely listed as inhibitors; hit rate 0.28% among 350,000; AID 485290; also: nearly all actives have a fitted effect of over 40% in size
#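 AlphaScreen read-out: signal falls as enzyme removes the 3' tyrosine-FITC from a 5'-biotinylated DNA oligo (15 nM, 5 min, RT). Enzyme was E. coli-made recombinant Tdp1 at 1 nM, exposed to compound for 15 min beforehand; beads 10 ug/ml, 10 min.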
# TDP1 cell noCPT: qHTS for Inhibitors of human tyrosyl-DNA phosphodiesterase 1 (TDP1): qHTS in cells in absence of CPT; DT40 Tdp1-/- hTDP1 cells, no CPT, ATP luminescence, 48 h; Potency, µM (titrated, usually from 46.2 µM), for inactives: top-dose activity change, negative = growth inhibition, hits mostly inhibitors; hit rate 15% among 420,000; AID 686978, 2013; also: nearly all actives have a fitted effect of over 55% in size
#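 Chicken DT40 Tdp1-/- cells stably complemented with human TDP1 were seeded at 400 cells/well with DMSO in place of 20 nM camptothecin. After compound pinning, cells grew at least 48 hr at 37 °C; viability read by CellTiter-Glo luminescence.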
# Active calls of the source: *; ? = inconclusive; . = no result shown; [ ] = dose if it differs, or a comment. Most compounds without a hit are left out; they make up all but 19% or so of the library. Calls follow the shape of the dose curve; as a rule, active = well fitted curve in the direction sought with a large enough effect; inconclusive = small, poorly fitted or top-dose-only effect, or another doubt; inactive = no such curve, though single readings can be large; an effect the other way counts as inactive or inconclusive. % is scaled to controls: 0 for no effect and ±100 for the full control effect; potency is read from the fitted curve at half-maximal effect.
SMILES,TDP1 cell CPT,RORg inh,VP16 counter,TDP1 block,TDP1 cell noCPT
COc1ccc(-c2[nH]c(-c3ccccc3)nc2SCC(=O)Nc2ccc3c(c2)OCCO3)cc1,13µM*,.,.,10.0%,16.4µM*
COc1ccc(-c2cc(C(F)(F)F)nc(NCCc3ccccc3)n2)cc1OC,-15.9%,.,.,0.0%,-24.9%
CCN(C(=O)COC(=O)c1cccnc1)c1cccc2ccccc12,?,.,.,1.2%,?
CCOC(=O)c1[nH]cc(-c2ccccc2)c1N1CCOCC1,16.4µM*,1.2%,5.7%,8.0%,29.1µM*
COc1ccc(Nc2c(-c3ccccn3)nc3ccc(Cl)cn23)cc1,11.6µM*,.,.,14.7%,1.64µM*
CC(Oc1cccc(Cl)c1)C(=O)NCc1ccc(S(N)(=O)=O)cc1 (stereo not given),?,1.0%,-0.1%,5.4%,25.9µM*
Cc1ccc(C(=O)Nc2ccc(S(=O)(=O)Nc3ncccn3)cc2)cc1[N+](=O)[O-],-1.9%,27.7%,-3.1%,4.1%,-5.5%
NC(=O)c1ccccc1OCC(=O)N1CCc2ccccc2C1,?,?,-13.3%,-0.1%[0.0935 µM],13µM*
S=C(NC1CCCCCC1)NC1CCCC1,?,1.58µM*,10µM*,0.0%,?
c1cc(CNc2ccc3c(c2)OCCO3)ccn1,-28.9%,14.5%,24.7%,3.3%,-3.2%
CC(C)CNC(=O)c1cc2nc3c(c(C(F)(F)F)n2n1)CCc1ccccc1-3,-19.0%,-8.7%,-6.1%,2.3%,?
Cc1ccc(S(=O)(=O)N2CCN(C(C)C(=O)NCC(C)c3ccccc3)CC2)cc1 (stereo not given),?,.,.,0.4%,23.1µM*
CCN(Cc1ccccc1)C(c1ccncc1)c1nnnn1C(C)(C)C (stereo not given),?,-15.5%,-3.4%,2.4%,?
O=S(=O)(NC(=NC1CCCCC1)c1ccccc1)c1ccc(F)cc1,-13.5%,11.9%,18.6%,0.5%,-8.4%
NC(=O)COC(=O)c1ccc(S(=O)(=O)NCc2ccco2)cc1,-6.7%,1.0%,1.7%,15.8µM*,-22.9%
CC(/C=C/c1ccc2c(c1)OCO2)=N/NC(=O)c1ccc(C)nc1,?,7.94µM*,7.94µM*,-2.7%,23.1µM*
Cc1ncc([N+](=O)[O-])n1CCOC(=O)Nc1ccc([N+](=O)[O-])cc1,1.2%,2.7%,3.7%,-2.6%,7.2%
O=c1[nH]c2ccccc2nc1-c1ccccc1,19.8%,24.7%,-12.1%,0.0%,-0.6%
CCOC(=O)CSC1=N/C(=C\c2ccc(OC)c(OC)c2)C(=O)N1C,25.9µM*,0.2%,-4.0%,1.3%,?
CCSc1nc2c(c(=O)[nH]1)C(C(C)C)C(C#N)=C(N)O2 (stereo not given),?,-0.1%,-2.8%,2.9%,-11.3%
COc1ccccc1OCC(=O)N(Cc1nc(-c2ccccc2)no1)C1CCCCC1,23.1µM*,?,1.6%,10.9%,20.6µM*
O=C(Nc1ccccc1N1CCCC1)c1ccc(Br)o1,?,-36.5%,2.4%,0.0%,?
Cc1nnc(NCc2ccc(F)cc2)c2c1nnn2Cc1ccccc1Cl,2.91µM*,.,.,-2.3%,2.31µM*
CCCCn1c(SCC(=O)N2CCCc3ccccc32)nc2c1c(=O)n(C)c(=O)n2C,17.8µM*,-20.5%,-1.8%,4.2%,22.4µM*
Cc1cc(=O)[nH]c2c1cnn2Cc1ccccc1,?,-12.3%,-1.1%,6.8%,-6.6%
SMILES,TDP1 cell CPT,RORg inh,VP16 counter,TDP1 block,TDP1 cell noCPT
O=C(O)c1ccc(S(=O)(=O)N2CCCc3ccccc32)cc1,-3.1%,10.2%,-2.2%,.,1.8%
COc1cc(OC)cc(C(=O)Nc2cccc(C(C)=O)c2)c1,-10.0%,?,6.9%,-4.5%,-15.3%
Nc1nnnn1/N=C/c1ccccc1C(F)(F)F,11.6µM*,-12.2%,4.9%,2.9%,18.4µM*
N#Cc1ccccc1/C=N/Nc1nc(-c2ccccc2)c2cc(Cl)ccc2n1,?,-29.8%,1.1%,0.0%,?
C=CCn1c(=NC(=O)c2ccco2)sc2cc(C(=O)OC)ccc21,?,?,-22.1%,0.0%,?
Cc1ccc(OCCC(=O)Nc2cc(S(=O)(=O)N3CCOCC3)ccc2N2CCCC2)cc1,?,.,.,.,14.6µM*
CCN(CCNC(=O)C1CC(=O)N(CCc2ccccc2)C1)c1ccccc1 (stereo not given),-7.1%,22.5%,-26.9%,5.2%,-11.5%
COc1ccc(-c2cc(C(=O)NCC(c3ccco3)N(C)C)c3ccccc3n2)cc1OC (stereo not given),23.1µM*,.,.,.,14.6µM*
O=C(O)CSc1nc2ccccc2nc1N1CCCCC1,2.5%,.,.,0.0%,7.2%
CC(/C=C/c1ccc(O)cc1)=N/O,14.6µM*,?,-10.4%,5.9%[56.1 µM],20.6µM*
CCOCCCN1C(=O)c2[nH]nc(-c3ccccc3O)c2C1c1ccc(CC)cc1 (stereo not given),20.6µM*,.,.,4.7%,16.4µM*
FC(F)(F)c1cccc(NC(=S)NNC(=S)Nc2cccc(C(F)(F)F)c2)c1,.,-11.8%,-29.3%,5.1%,.
COc1cc2c(NC3CCN(C)CC3)nc(N3CCCN(C)CC3)nc2cc1OCCCCCCN(C)C,15.8µM*,.,.,.,?
N#Cc1nccnc1S(=O)(=O)c1cccs1,0.651µM*,3.16µM*,3.55µM*,0.0%,1.03µM*
CN1C/C(=C/c2ccncc2)C(=O)/C(=C/c2ccncc2)C1,?,12.6µM*,3.98µM*,11.8%,-28.8%
CCOC(=O)c1[nH]c(C)c(C(=O)N2CCN(c3ccc(F)cc3)CC2)c1C,?,-16.0%,4.0%,6.6%,?
COC(=O)[C@]1(Cc2ccccc2)N[C@H](CN(C)S(=O)(=O)c2ccc(OC)cc2)[C@@H]2C(=O)N(C)C(=O)[C@@H]21,?,.,.,1.5%,?
CCCn1c(C)cc(C(=O)COc2ccc(C)nc2[N+](=O)[O-])c1C,?,?,1.4%,0.0%,?
COc1ccc(/C=N/NC(=S)N[C@H]2CC3CCC2C3)cc1 (stereo not given in full),?,0.631µM*,3.16µM*,7.6%,?
CCC(CC)C(=O)Nc1ccc2nc(SCC(=O)N3CCCC3)sc2c1,?,.,.,-0.5%,20.6µM*
NC(=O)C(c1ccc(F)cc1)c1ccc(C(=O)c2ccccc2)cc1 (stereo not given),?,?,-2.0%,.,-28.8%
COc1ccc(N2CCN(c3nc(Nc4ccc(F)cc4)nc(OC)n3)CC2)cc1,.,-6.3%,-1.4%,1.9%,.

# Source: PubChem BioAssay (National Center for Advancing Translational Sciences (NCATS))
